The text below walks through data of PubChem BioAssay (NCI).

About 83,000 compounds went through this panel and 20% of them were active in at least one assay; those are over-represented in the sample as a whole.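 Growth was measured after 48 h exposure to one concentration of compound in 96-well plates. Values under 10 count as active.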 Values without a mark were called inactive. Active and inactive are the calls of the source.

What all share (test): NCI-60 one-dose screen, 48 h (100 = growth as untreated, 0 = no growth, -100 = all killed)
Holding throughout (details): 10 µM

In test [1] the test system is SK-MEL-2 melanoma.
The subject of test [2] is SN12C renal.
Test [3] concerns UO-31 renal.
Test [4] relates to TK-10 renal.
Test [5] relates to ACHN renal.
For test [6], the system named is CAKI-1 renal.
For test [7], the system named is A498 renal.
Test [8] deals with CCRF-CEM leukemia.
Test [9] deals with MOLT-4 leukemia.

`CCCCCCCCCCCCCCCCn1cc[n+](C)c1`: the growth in [1] is -64.5% (active); in test [2], -94.6% (active); in test [3], -85.9% (active); in [4], -80.4% (active); in test [5], -0.6% (active); in [6], -83.5% (active). The growth in test [7] is -65.3% (active); in test [8], 33.6%; in [9], 17.2%.
With `Cc1ncc([N+](=O)[O-])n1CCOc1ccc(C(=O)/C=C/c2ccc(C(F)(F)F)cc2)cc1`, the growth was 81% in test [1]; 77.9% in test [2]; 40.6% in test [3]; 72.4% in [4]; 80.7% in test [5]; 81.3% in [6]. The growth in test [7] is 74.5%; in test [8] it was 27.5%; in [9], 28.3%.
On to `Cc1ccccc1C1=N[C@@H](Cc2ccccc2)C(=O)c2c(nc3ccccn23)N1`, for which the growth in test [1] is 115%; in test [2], 107%; in [3], 80.6%; in test [4] it was 138%; in test [5], 94.5%; in [6], 88.9%. Besides, the growth in test [7] was 98.2%; in test [8] it was 105%; in test [9], 111%.
On to `Fc1ccc2[nH]c3c(NCCCN4CCOCC4)ncnc3c2c1`, for which the growth in test [1] was 65.7%; in test [2] it was 63.8%; in test [3], 45.9%; in [4], 12.7%; in [5], 23.9%; in test [6], 25.2%. For the same molecule, the figures for the growth in test [7], in test [8] and in [9] were 130%, 74.7% and 83.1%, respectively.
In the case of `Cc1cc2cc3c(=O)[nH]c(=O)cc-3n(CC(O)C(O)C(O)CO)c2cc1C` (stereo not given), the growth in [1] was 120%; in test [2], 113%; in test [3], 99.2%; in test [4] it was 125%; in test [5], 75.1%; in [6] it was 87.9%. Moreover, the growth was 109% in test [7], 105% in test [8] and 99.8% in [9].
Take `C[n+]1c(/C=C/c2c[nH]c3ccccc23)ccc2ccccc21`: the growth in test [1] was 83.9%; in [2], 64.4%; in test [3], 60.5%; in test [4], 89.6%; in test [5], 77.1%; in test [6] it was 88.8%. Besides, the growth was 54.5% in [7], 43.4% in test [8] and 9.37% (active) in test [9].
With `COc1ccc(-c2oncc2-c2cc(OC)c3c(c2)OCO3)cc1`, the growth in test [1] was -1.77% (active); in test [2] it was 35.9%; in [3], 39.8%; in test [4], 48.2%; in test [5], 41.1%; in [6], 22.9%. Further, the growth was 7.82% (active) in test [7], 16% in test [8] and 22.4% in test [9].
For `Cn1c([N+](=O)[O-])cnc1C=C1C(=O)c2ccccc2C1=O`, the growth is 1.67% (active) in test [1]; 42.9% in test [2]; 20.7% in test [3]; 48.8% in test [4]; 37.4% in test [5]; 37.3% in [6]. The growth in [7] is 70.1%; in test [8] it was 18.4%; in test [9] it was 21.8%.
Take `COc1ccc(Cn2cc3c(c2-c2cc(OC)c(OC)c(OC)c2)CCc2cnoc2-3)cc1N`: the growth is 37.1% in test [1]; 27.6% in test [2]; 40.4% in [3]; 75.6% in test [4]; 38.8% in test [5]; 6.52% (active) in test [6]. Further, the results for the growth in [7], in test [8] and in test [9] were 25%, 23.7% and 24.6%, respectively.
With `COc1ccc(-c2cc(/C=C3\C(=O)Nc4cc(Cl)ccc43)[nH]n2)cc1OC`, the growth in test [1] is 58.7%; in test [2] it was 70.5%; in test [3], 74.6%; in [4], 92.7%; in test [5] it was 84.3%; in test [6], 63.9%. Besides, the results for the growth in [7], in test [8] and in test [9] were 65.3%, 54.2% and 75%, respectively.
Turning to `O=C(NC1CCCC1)c1ccc(N2CCC(NCc3cccc(C(F)(F)F)c3)CC2)cc1`, the growth in test [1] was 108%; in test [2], 94.2%; in test [3] it was 62.3%; in [4] it was 101%; in test [5], 97.9%; in test [6] it was 101%. For the same molecule, the growth in test [7] is 92.1%; in [8] it was 75.7%; in [9] it was 70.2%.
Regarding `N#C/C(=C/c1cc([N+](=O)[O-])ccc1Cl)C(N)=O`, the growth is 88.2% in [1]; 98.8% in test [2]; 72.7% in [3]; 108% in test [4]; 105% in [5]; 86.9% in [6]. In addition, the figures for the growth in test [7], in test [8] and in test [9] were 111%, 63.1% and 87.1%, respectively.
For `O=[N+]([O-])c1cc2ncccc2c2ncccc12`, the growth is 84.9% in [1]; 87.2% in test [2]; 52.1% in [3]; 106% in test [4]; 65.3% in test [5]; 84.2% in test [6]. The growth in [7] was 111%; in [8] it was 74.9%; in test [9] it was 61.4%.
With `Cc1nc2sccn2c1-c1csc(Nc2cccc(Cl)c2C)n1`, the growth was 43.8% in test [1]; 59.4% in test [2]; 51.2% in test [3]; 54.6% in test [4]; 60.3% in [5]; 51.4% in [6]. Besides, the growth was 36.1% in test [7], 47.1% in test [8] and 40.2% in [9].
As for `COc1ccc(N2CCN(c3nc(-c4ccccc4)c(C#N)c(=O)[nH]3)CC2)cc1`, the growth was 120% in test [1]; 96.7% in [2]; 71.4% in [3]; 115% in test [4]; 99% in [5]; 98.6% in test [6]. Also, the values for the growth in [7], in [8] and in test [9] were 87.9%, 80.1% and 93.5%, respectively.
